# Reference: the supplement of paper PMC6555819
# Assays:
# Assay in all cases: PBM binding z-score (relative to random genomic background probes); higher = stronger binding; sequences stand for … in GC…GCGATTGACAGCGTAGAATGAAGG
# [1] = system: FXR:RXRa (NR concentration 270 nM, RXRa partner concentration 90 nM)
# Outline: (§1)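 For binding z-scores, the reference was random background probes on custom Agilent 4×180K protein-binding microarrays. These arrays were incubated 1 h with ligand-free nuclear receptor dimers in PBS pH 7.4, 2% milk, 0.02% Triton X-100, 1 mM DTT, 0.2 mg/mL BSA and 0.4 mg/ml salmon testes DNA. Fluorescence was scanned after antibody detection of each partner (one per run) and regression-normalized.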
# [2] = system: LXRa:RXRa (NR concentration 270 nM, RXRa partner concentration 90 nM)
# Outline: as §1
# [3] = system: LXRa homodimer (NR concentration 270 nM)
# Outline: as §1
# [4] = system: LXRb:RXRa (NR concentration 270 nM, RXRa partner concentration 90 nM)
# Outline: as §1
# [5] = system: LXRb homodimer (NR concentration 270 nM)
# Outline: as §1
# [6] = system: PPARa:RXRa (NR concentration 270 nM, RXRa partner concentration 90 nM)
# Outline: as §1
# [7] = system: PPARg:RXRa (NR concentration 180 nM, RXRa partner concentration 90 nM)
# Outline: as §1
# [8] = system: PPARg:RXRa 270nM:90nM, anti-RXR (NR concentration 270 nM, RXRa partner concentration 90 nM)
# Outline: as §1
# [9] = system: PPARg:RXRa 30nM:10nM, anti-RXR (NR concentration 30 nM, RXRa partner concentration 10 nM)
# Outline: as §1
# [10] = system: PPARg:RXRa 90nM:30nM, anti-RXR (NR concentration 90 nM, RXRa partner concentration 30 nM)
# Outline: as §1
# [11] = system: PPARg:RXRa DBDmut IVT, anti-RXR (DBD mutation: RXRa K156A/R161A, NR concentration 270 nM, RXRa partner concentration 90 nM)
# Outline: as §1
# [12] = system: PPARg:RXRa IVT, anti-PPARg (NR concentration 270 nM, RXRa partner concentration 90 nM)
# Outline: as §1
# [13] = system: PPARg DBDmut:RXRa IVT, anti-PPARg (DBD mutation: PPARg1 K132A/R137A, NR concentration 270 nM, RXRa partner concentration 90 nM)
# Outline: as §1
# [14] = system: PPARg DBDmut IVT, anti-PPARg (DBD mutation: PPARg1 K132A/R137A, NR concentration 270 nM)
# Outline: as §1
# [15] = system: PPARg homodimer (NR concentration 180 nM)
# Outline: as §1
# [16] = system: PXR:RXRa (NR concentration 270 nM, RXRa partner concentration 90 nM)
# Outline: as §1
# [17] = system: PXR homodimer (NR concentration 270 nM)
# Outline: as §1
# [18] = system: RARa:RXR (NR concentration 270 nM, RXRa partner concentration 90 nM)
# Outline: as §1
# [19] = system: RARa homodimer (NR concentration 270 nM)
# Outline: as §1
# [20] = system: RARb:RXRa (NR concentration 270 nM, RXRa partner concentration 90 nM)
# Outline: as §1
Sequence,PBM binding z-score [1],PBM binding z-score [2],PBM binding z-score [3],PBM binding z-score [4],PBM binding z-score [5],PBM binding z-score [6],PBM binding z-score [7],PBM binding z-score [8],PBM binding z-score [9],PBM binding z-score [10],PBM binding z-score [11],PBM binding z-score [12],PBM binding z-score [13],PBM binding z-score [14],PBM binding z-score [15],PBM binding z-score [16],PBM binding z-score [17],PBM binding z-score [18],PBM binding z-score [19],PBM binding z-score [20]
CCTTACGGATCAAGGTTATAGCACGGGTGGTACG,0.336,0.57,0.38,0.5,0.21,0.917,0.684,0.188,-0.114,0.0556,-0.655,0.0573,-0.059,0.154,0.562,0.548,0.798,0.636,1.03,0.891
GCTAGTTGCTCAGTAAAAGGTCACACACCGGTCG,3.27,4.03,4.51,4.02,0.393,4.42,2.23,3.52,1.06,2.88,0.44,1.7,-0.262,0.0665,2.95,4.84,0.686,5.72,1.56,4.1
CCTACTGGGCCACGGTCATTGATCAGTCAAAGCA,-0.282,-0.19,0.043,-0.408,-0.712,1.3,2.11,2.06,-0.0299,1.1,4.71,5.29,-0.475,-0.479,0.397,-0.436,-0.0793,-0.106,-0.863,1.56
CAAACTAGGTCAAGGTCAAAGGCGGTTTGTGCCA,6.43,5.36,3.25,4.34,1.01,5.91,9.82,8.02,6.66,8.34,8.62,8.69,1.56,1.08,4.11,4.86,2.19,5.36,1.25,5.02
GCTGCTAGGTCAACCGATGGTCAGCTAAAGCTCG,3.72,2.83,-0.00824,1.67,-0.103,3.53,2.64,3,0.428,1.82,4.93,4.21,-0.16,-0.394,1.63,1.43,-0.956,2.99,-0.609,4.22
ACTAGTTGGTCAGCTGAGGTCACCCACAATTCGG,3.88,3.1,2.1,3.2,0.552,3.63,1.42,2.6,0.58,2.01,1.12,2.73,0.761,0.737,3.43,5.45,1.71,4.87,1.52,3.58
CATACAGGGTCAGCTAGGCCAGGGTAGGGACGGC,4.52,2.89,-0.0552,1.98,0.437,4.12,3.01,2.84,0.569,1.95,0.462,2.48,0.368,0.335,1.37,2.18,-0.00796,3.16,0.91,4.02
TGAATGTGGTTATAAGATCAGGGAACGTTGCAAA,0.123,0.222,0.268,0.397,0.612,0.12,0.237,0.617,0.803,1.15,-0.328,0.343,0.967,1.11,0.749,0.00497,0.777,-0.382,1.15,0.0382
ACTATTAGTTGACTCAGGGCAACCGATACGACGC,0.117,0.225,0.326,0.195,0.862,0.023,0.893,0.163,0.201,0.123,0.402,0.739,1.01,1.08,0.52,0.329,0.569,0.544,0.791,0.893
TGAATGAGGTTATAAGATCTGGGAACGTTGCAAA,1.32,1.03,-0.215,1.06,-0.0795,2.54,1.01,1.83,0.892,1.58,1.24,1.57,0.727,-0.0307,0.305,0.714,-0.0184,1.12,0.0804,1.07
ACTAGCAGACCAAGTTTGGGTCACTCAAACAAAG,-0.0358,-0.0494,-0.696,0.808,-0.744,1.32,-0.0128,0.182,-0.186,0.531,-0.311,0.415,-0.191,-0.505,-0.222,0.6,-0.393,1.12,-0.119,0.992
TCTTGTAGATCAAGCATGTTAAGAAAGCCTGAGT,0.693,0.403,-0.106,0.334,-0.513,0.796,-0.182,1.46,2.56,2.01,1.83,0.509,0.824,-0.00587,-0.0678,0.378,0.162,0.466,0.241,-0.0485
ACAGACAGGTGAGTGAAGGTAACTAAGCTGGACG,0.105,-0.0477,-0.437,-0.48,-0.463,0.107,0.457,-0.0366,-0.0843,-0.406,0.098,0.719,-0.328,-0.677,-0.864,-0.279,-0.0557,0.0664,0.112,0.425
AGAATGAGTTTATACGTAGATCAGGGAAGAAAGT,-0.0777,-0.0651,-0.37,-0.296,-0.286,-0.283,0.634,-0.311,0.114,-0.213,-0.616,0.0744,0.757,0.612,-0.608,0.81,1.21,-0.34,0.222,0.0922
